Source: PubChem BioAssay (National Center for Advancing Translational Sciences (NCATS))
Tau fluor cs – counter-screen for tau fibril formation inhibitors; tau K18 P301L Alexa594 fluorescence, heparin fibrillization; Potency, µM (titrated, usually from 57.7 µM), for inactives: top-dose activity change, negative = decrease; hit rate 0.93% among 280,000; AID 1463; further: nearly all actives have a fitted effect of over 55% in size
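Human tau K18 P301L (15 uM unlabeled, 0.24 uM Alexa 594-labeled) in 100 mM sodium acetate pH 7 with 20 uM heparin, 6 hr at 37 C. ThT 30 uM added, 1 hr ambient; Alexa 594 FP and total fluorescence read at 555/632 nm.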
Tau FP inhib – tau fibrillization inhibition (FP); Potency, µM (highest dose often 57.7 µM), for inactives: at the highest dose activity, negative = inhibition, actives largely listed as inhibitors; hit rate 0.39% among 280,000; K18 P301L tau heparin fibrillization, Alexa594 FP, 6 h; AID 1468; further: nearly all actives have a fitted effect of over 55% in size
Target sequence (P10636 561-689 P618L limits assumed): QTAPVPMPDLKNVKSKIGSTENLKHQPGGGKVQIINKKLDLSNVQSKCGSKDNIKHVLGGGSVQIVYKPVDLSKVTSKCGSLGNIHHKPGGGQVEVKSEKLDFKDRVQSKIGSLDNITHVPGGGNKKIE
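Human tau K18 […] P301L fragment, 15 uM unlabeled plus 0.24 uM Alexa 594-labeled tau (final), with compound and 20 uM heparin in 100 mM sodium acetate pH 7; 6 hr at 37 C, then Alexa 594 FP read.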
Tau ThT inhib – inhibitors of human tau fibril formation, thioflavin T binding | P10636 | recombinant tau K18 P301L (four-repeat tau fragment), heparin-induced fibrillization, ThT fluorescence | Potency, µM (titrated, usually from 57.4 µM), for the others: at the highest dose activity, negative = inhibition, hits mostly inhibitors | hit rate 2.1% among 270,000; further: nearly all actives have a fitted effect of over 55% in size
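In this qHTS, human K18 P301L tau is incubated with compound and heparin for 6 hr at 37 C, and Thioflavin T fluorescence then reports fibril load.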
TRb-SRC2 inh – disrupts binding of human TR beta to SRC2. TRbeta-SRC2 peptide binding, fluorescence polarization; receptor liganded with 1 µM T3. Potency, µM (series often up to 106 µM), for the others: top-dose activity change, negative = inhibition, hits mostly inhibitors. hit rate 0.065% among 280,000;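 further: plate controls were bound peptide for no effect and peptide without receptor for full effect; nearly all actives have a fitted effect of over 50% in size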
Target sequence (P10828 whole entry, looked up): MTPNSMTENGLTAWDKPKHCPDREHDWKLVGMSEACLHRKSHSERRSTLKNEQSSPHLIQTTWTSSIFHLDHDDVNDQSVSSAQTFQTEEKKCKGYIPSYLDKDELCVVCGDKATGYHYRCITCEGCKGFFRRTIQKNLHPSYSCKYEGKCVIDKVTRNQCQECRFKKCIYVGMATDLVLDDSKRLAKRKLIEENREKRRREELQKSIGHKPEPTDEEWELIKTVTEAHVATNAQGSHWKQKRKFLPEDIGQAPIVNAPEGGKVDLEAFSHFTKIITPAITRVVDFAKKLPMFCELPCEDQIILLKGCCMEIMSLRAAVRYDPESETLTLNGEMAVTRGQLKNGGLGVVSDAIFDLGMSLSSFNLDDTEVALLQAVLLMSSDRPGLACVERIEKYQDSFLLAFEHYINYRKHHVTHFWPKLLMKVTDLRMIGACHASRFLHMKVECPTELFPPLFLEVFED
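Binding of a 20-amino-acid Texas Red SRC2 peptide (20 nM) to TRb ligand-binding domain (0.6 uM) with agonist T3 at 1 uM was followed by fluorescence polarization after a 5 hr room-temperature incubation.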
KDM4E inh – JMJD2E (human) inhibition; Potency, µM (titrated, usually from 57.1 µM), for inactives: top-dose activity change, negative = inhibition, most hits filed as inhibitors; hit rate 1.6% among 230,000; AID 2147; JMJD2E catalytic domain, FDH-coupled NADH fluorescence (FDH is formaldehyde dehydrogenase); B2RXH2; active means well fitted inhibition curve with a large enough effect, not every such curve was filed as active; inconclusive means small, poorly fitted or top-dose-only effect, or another doubt; inactive means no such curve, though single readings can be large or run the other way;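 further: 0% = wells with enzyme and -100% = buffer wells without enzyme; nearly all actives have a fitted effect of over 50% in size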
TexasRed fluor – counter-screen for TRb-SRC2 inhibitors: fluorescence interference; hit rate 0.29% among 280,000; Potency, µM (titrated, usually from 106 µM), for inactives: at the highest dose fluorescence change, negative = quenching; AID 1479; TRb/SRC2 Texas Red total fluorescence interference; active means well fitted curve in either direction with a large enough effect; inconclusive means small, poorly fitted or top-dose-only effect
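Human TRb ligand-binding domain at 0.6 uM with 20 nM Texas Red SRC2 peptide in Tris buffer containing 1 uM T3 and 5% DMSO, incubated with compound 5 h at ambient temperature. Total fluorescence (555/632 nm) calculated as parallel + 2 × perpendicular.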
Active calls of the source: *; u = inconclusive; x = not tested or not shown; ! = not confirmed by another sample; [ ] = dose if it differs, or a comment. Compounds with a hit are over-represented: about 3.5% of the library has one in this group of screens. Unless noted, the call rests on the fitted dose curve; in most records, active means well fitted curve in the direction sought with a large enough effect; inconclusive means small, poorly fitted or top-dose-only effect, or another doubt; inactive means no such curve, though single readings can be large; an effect the other way counts as inactive or inconclusive. Unless noted, on the % scale 0 is the no-effect control and ±100 the full control effect; potency means the concentration at half of the fitted maximal effect.

SMILES | Tau fluor cs | Tau FP inhib | Tau ThT inhib | TRb-SRC2 inh | KDM4E inh | TexasRed fluor
CN(C)C1C(=O)C(C(N)=O)=C(O)[C@@]2(O)C(=O)C3=C(O)c4c(O)cccc4[C@@](C)(O)C3CC12 (some centres not stated) | -25% | -5% | u | 0% | 2.5µM* | u
Cc1cccc(N2C(=O)/C(=C/c3ccc(CN(CCC#N)S(C)(=O)=O)o3)C(=O)NC2=S)c1 | -21% | u | 25µM* | 5% | -21% | 7%
Nc1ccc(Cl)cc1N | x | x | x | -2%[201 µM] | x | 3%[201 µM]
CCCCC/C=C\C/C=C\C/C=C\C/C=C\CCCC(=O)NCc1ccoc1 | -12% | u | 22µM* | -5% | x | 1%
CC(=O)Oc1c2c(c(CC=C(C)C)c3c1C(=O)C1=CC4CC5C(C)(C)OC(C/C=C(\C)C(=O)O)(C4=O)[C@]15O3)OC(C)(CCC=C(C)C)C=C2 (some centres not stated) | u | 10µM* | 7.1µM* | -7% | -15% | 2%
Cc1ccc(N2C(=O)/C(=C/c3ccc(CN(CCC#N)S(C)(=O)=O)o3)C(=O)NC2=S)cc1C | -26% | u | 18µM* | 11% | 0% | 5%
CCN1CC2(COC(=O)c3ccccc3N)CCC(OC)C34C5CC6C(OC)CC(O)(C5C6OC)C(O)(C(OC)C23)C14 (configuration not stated) | -5% | 9% | -11% | -1% | u | 0%
O=C1NC(=S)N(c2ccc(F)cc2)C(=O)/C1=C\c1ccoc1 | -21% | u | 18µM* | 13% | u | 7%
CCCCC/C=C\C/C=C\C/C=C\C/C=C\CCCC(=O)NCC(=O)O | -2% | 0% | u | 10% | 22µM*! | 2%
O=[N+]([O-])c1c(Cl)c(Cl)cc(Cl)c1Cl | x | x | x | 1% | x | -2%
CN1CCN2c3ccc(N)cc3CC3(C(=O)NC(=O)NC3=O)C2C1 (configuration not stated) | -22% | -12% | x | 2% | 4µM* | 2%
N#CC1=C(N)Oc2n[nH]c(-c3cccs3)c2C1c1ccco1 (configuration not stated) | u | u | 16µM* | -19% | u | 6%
CCCCN1C(=O)NC(=O)/C(=C/c2cnc(SC)nc2)C1=O | -18% | -13% | u | 4% | 25µM* | -1%
Cc1c(N=Nc2c(O)n(-c3ccc(Br)cc3)c(=O)[nH]c2=O)c(=O)n(-c2ccccc2)n1C | -16% | -7% | u | 2% | u | -1%
C=Cn1ccnc1P(=S)(c1nccn1C=C)c1nccn1C=C | -11% | -7% | -12% | 0% | 4% | -1%
c1cc(-c2cnn3cc(-c4ccc(OCCN5CCCCC5)cc4)cnc23)ccn1 | x | x | x | -12% | x | u
CC1(CCl)CN1S(=O)(=O)c1ccccc1 (configuration not stated) | -11% | -9% | u | -1% | -2% | -1%
O[N+]1=CC=CCC1=S.On1ccccc1=S.[Zn] | -23% | u | u | 1% | 2.5µM* | 0%
Clc1cccc(/C=N\Nc2nccs2)c1 | 18µM*[quencher] | 15% | u | -5% | -2% | -6%
CSc1ncc(/C=C2/C(=O)NC(=O)N(C)C2=O)cn1 | -23% | u | u | -5% | 25µM* | 2%
Cc1ccc(-n2c(O)c(/C=N/Nc3ccccc3)c(=O)[nH]c2=O)cc1C | -22% | -8% | -15% | -5% | u | -4%
Cc1c(N=Nc2c(O)[nH]c(=O)[nH]c2=O)c(=O)n(-c2ccccc2)n1C | -7% | u | u | 0% | 3.5µM* | -4%
Cc1ccc2c(c1)CC1(CN2C)C(=O)NC(=O)N(CCC2=CCCCC2)C1=O (configuration not stated) | -26% | u | 25µM* | 6% | -5% | 0%
N#CC1=C(N)Oc2c(c(=O)sc3ccccc23)C1c1ccncc1 (configuration not stated) | -17% | 6% | u | -2% | -10% | -1%
N#CC1=C(N)Oc2n[nH]c(-c3cccs3)c2C1c1ccsc1 (configuration not stated) | -26% | u | 13µM* | u | u | 0%
SMILES | Tau fluor cs | Tau FP inhib | Tau ThT inhib | TRb-SRC2 inh | KDM4E inh | TexasRed fluor
COc1ccc(N/N=C/c2c(O)n(-c3ccc(C)c(C)c3)c(=O)[nH]c2=O)cc1 | -25% | u | 18µM* | 6% | u | -4%
Cn1nc(OC(=O)Nc2ccc(Cl)cc2)cc1C(F)(F)F | -19% | u | -9% | -7% | -2% | -4%
CCOP(=S)(NN(Cc1ccccc1)C(=O)c1ccccc1)OCC | -6% | -4% | -10% | 7% | 7% | -2%
CN(C)c1ncc(/C=C2/C(=O)NC(=S)N(C3CCCCC3)C2=O)cn1 | -15% | 4% | u | -1% | -14% | 3%
CCCCCCN=C(C)c1c(O)n(Cc2ccccc2)c(=O)[nH]c1=O | -7% | 2% | -15% | -3% | 10% | -3%
O=C1C2CCCN2C(c2cccnc2)N1c1cccc(Cl)c1 (configuration not stated) | -8% | 4% | -8% | -6% | 2% | -2%
CCCCC/C=C\C/C=C\C/C=C\C/C=C\CCCC(=O)NCCO | -4% | -1% | -9% | 0% | -4% | 1%
COC(=O)/C(C)=C\CC12OC(C)(C)C3CC(C=C4C(=O)c5c(OC)c6c(c(CC=C(C)C)c5OC431)OC(C)(CCC=C(C)C)C=C6)C2=O (configuration not stated) | -22% | u | 28µM* | 1% | u | -3%
COC(=O)[C@]1(C)CC[C@@]2(C)CC[C@@]3(C)C4=CC=C5C(=CC(=O)C(O)=C5C)[C@@]4(C)CC[C@@]3(C)C2C1 (some centres not stated) | u | u | 28µM* | -2% | u | 1%
Cc1ccc(-c2cn3c(=S)[nH]nc3s2)cc1 | -17% | 1% | -19% | -5% | 6.3µM* | 0%
CCc1cccc(CC)c1NC1=NCCN1 | x | x | x | 8% | x | 1%
CSc1ncc(/C=C2/C(=O)NC(=O)N(C3CCCCC3)C2=O)cn1 | -18% | -16% | u | u | 22µM* | 1%
Cc1ncc(CN2CCCC(C(=O)c3cccc(OC(C)C)c3)C2)s1 (configuration not stated) | -9% | -10% | -3% | 5%[53 µM] | 11% | -2%[53 µM]
CC1O[C@@H](OC2CC[C@@]3(C=O)C4CC[C@]5(C)C(C6=CC(=O)OC6)CC[C@@]5(O)C4CC[C@]3(O)C2)C(O)C(O)C1O (some centres not stated) | 5% | 3% | 8% | -4% | 3% | -1%
